Compound activity deposited in PubChem by National Center for Advancing Translational Sciences (NCATS).
ALOX12 inh: ALOX12 (human) lipoxygenase inhibition | Potency, µM (top dose mostly 108 µM), inactives show at the top dose activity change, negative = inhibition, hits mostly inhibitors | P18054 | purified 12hLO, xylenol orange hydroperoxide absorbance | hit rate 1.1% among 580,000 | AID 1671190; note: % is set by controls: 0 for no effect and ±100 for the full control effect
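Purified human 12hLO (150 nM final) in 25 mM Hepes, 0.01% Triton X-100, pH 7.0 was preincubated 15 min at room temperature with compound. Then 40 uM arachidonic acid was added, 30 min. Hydroperoxide was read by Fe-XO absorbance ratio 573/405 nm.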
Eya2 inh: inhibitors of human Eya2 phosphatase activity. recombinant Eya2, OMFP fluorescence dephosphorylation (OMFP is methylfluorescein phosphate). Potency, µM (titrated, usually from 76.9 µM), without a hit: at the highest dose activity, negative = inhibition, usual class: inhibitors. hit rate 0.006% among 330,000. AID 488837; note: % is set by controls: 0 for no effect and ±100 for the full control effect
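Eya2 protein (added as 0.2 uM solution) was preincubated with compound for 10 min at ambient temperature in 50 mM HEPES pH 7.5, 50 mM NaCl, 5 uM MgCl2, 0.05% BSA, 1 mM DTT. OMFP (added at 50 uM) then reacted 10 min; fluorescence read at 485/525 nm.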
USP2a inh: inhibitors of human ubiquitin-specific protease USP2a; O75604; USP2 core, Ub-CHOP2 coupled fluorogenic reporter, 485/531; Potency, µM (titrated, usually from 38.3 µM), inactives show at the highest dose activity change, negative = inhibition, hits mostly inhibitors; hit rate 0.01% among 330,000; AID 463254;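 note: plate controls were DMSO wells for no effect and full inhibition by NEM control for full effect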
Target sequence (O75604 whole entry, looked up): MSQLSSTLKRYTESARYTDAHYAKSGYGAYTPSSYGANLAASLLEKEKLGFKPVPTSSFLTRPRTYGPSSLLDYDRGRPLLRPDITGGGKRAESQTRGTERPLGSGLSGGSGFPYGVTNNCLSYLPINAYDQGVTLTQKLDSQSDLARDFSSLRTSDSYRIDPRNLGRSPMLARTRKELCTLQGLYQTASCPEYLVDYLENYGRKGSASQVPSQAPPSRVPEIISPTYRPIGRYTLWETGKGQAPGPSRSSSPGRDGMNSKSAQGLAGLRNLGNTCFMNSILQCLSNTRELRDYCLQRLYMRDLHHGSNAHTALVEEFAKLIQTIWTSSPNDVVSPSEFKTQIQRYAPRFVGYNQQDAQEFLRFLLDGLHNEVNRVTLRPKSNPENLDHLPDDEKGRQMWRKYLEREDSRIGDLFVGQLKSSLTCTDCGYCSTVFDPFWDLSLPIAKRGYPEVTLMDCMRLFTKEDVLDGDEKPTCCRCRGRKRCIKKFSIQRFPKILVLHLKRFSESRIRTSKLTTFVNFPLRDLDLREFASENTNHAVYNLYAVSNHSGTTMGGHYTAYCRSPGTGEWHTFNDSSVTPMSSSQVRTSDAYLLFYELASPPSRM
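USP2 core (10nM final) preincubated 30min RT with compound in 20mM Tris-HCl pH 8.0, 2mM CaCl2, 2mM beta-mercaptoethanol, 0.05% CHAPS; 25nM Ub-CHOP2 plus 25nM reporter substrate added, fluorescence (Ex485/Em531) read after 60min.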
TSG101-PTAP inh: blocks PTAP/TSG101 interaction to inhibit HIV-1 budding; AID 493005; Fluorescence polarization, FITC-PTAP peptide / Tsg101 binding; Q99816; 340,000 tested, under 10 active; Potency, µM (top dose mostly 115 µM), for inactives: at the highest dose activity change, negative = inhibition, most hits filed as inhibitors; active = well fitted inhibition curve with a large enough effect in the main read-out, with a control signal flat, not every such curve was filed as active; inconclusive = small, poorly fitted or top-dose-only effect, or effect the other way, or a change in a side signal; inactive = no such curve, though single readings can be large or run the other way; note: % of control where 0% means no effect
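Tsg101 binding domain (10 uM final) was mixed with compound and a FITC-labeled PTAP peptide (50 nM final) in HEPES pH 7.5 buffer with NaCl, Tween 20, EDTA and TCEP; fluorescence polarization was read after 20 min at r.t.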
Numbers without * were called inactive; ? = inconclusive; / = no result given; [ ] = remark or other dose. Rows were chosen to be rich in hits. Some 1.1% of all compounds tested hit in one or more screens of this group. Unless noted, calls come from the whole dose curve; as a rule, active = well fitted curve in the direction sought with a large enough effect; inconclusive = small, poorly fitted or top-dose-only effect, or another doubt; inactive = no such curve, though single readings can be large; an effect the other way counts as inactive or inconclusive. Potency is the fitted concentration of half-maximal effect.

SMILES	ALOX12 inh	Eya2 inh	USP2a inh	TSG101-PTAP inh
O=C(NCCn1cccc1-c1nc(-c2ccc3c(c2)OCO3)no1)C1(c2ccccc2)CC1	7%	/	/	/
O=c1oc(-c2ccc(O)c(O)c2)cc2cccc(O)c12	4.5µM*	-1%	1%	-3%
Cc1ccccc1N1CCN(CCC(=O)Nc2ccc(F)cc2)CC1	18µM*	-3%	1%	-1%
Fc1ccc(CN2Cc3[nH]cnc3C[C@H]2c2nc(-c3ccc(F)c(Cl)c3)no2)cc1	21%[176 µM]	/	/	/
CCc1cc(C(c2ccccc2OC)N2CCN(C)CC2)c(NC(=O)c2ccco2)s1 (stereo unspecified)	40µM*	/	/	/
CC(NC(=O)CCl)c1ccc(Cl)c(Cl)c1 (stereo unspecified)	0%	-4%	2%	2%
CCCC[C@@H]1CNC(=O)C(=O)N1CC1CCCCC1	0%	/	/	/
O=C(NC(=S)Nc1ccccc1N1CCCCC1)c1cccs1	50µM*	-9%	0%	-7%
O=C(c1ccco1)N1CC(Oc2ccccc2-c2nc(-c3ccccc3)no2)C1	-3%	/	/	/
CCCCNC(=O)[C@@H](c1ccccc1)N1Cc2ccccc2C1=O	-1%	/	/	/
O=C(CSC(=S)N1CCCC1)c1cc(Br)cc(Br)c1O	14µM*	-6%	-4%	-1%
COc1cccc(S(=O)(=O)N2CCCN(C)c3ccccc32)c1	22µM*	/	/	/
CCOc1ccc(C(CN2CCOCC2)C(C)=O)cc1OC (stereo unspecified)	32µM*	/	/	/
CC(Oc1ccccc1)C(=O)N1CCC2(CC1)NC(=O)N(c1ccccc1Cl)N2 (stereo unspecified)	1.4µM*	/	/	/
COc1ccccc1CNC[C@@H]1C=C(C)[C@H](Cc2nc3c(C)cccc3[nH]2)C[C@H]1C(C)C	56µM*	/	/	/
O=C(NCc1noc(-c2ccccc2)n1)c1ccc(Br)o1	-44%	/	/	/
COc1cc(/C=N/N(C)c2ccccc2)cc(Cl)c1O	16µM*	-13%	-4%	1%
O=C(Cn1cnc2c(nnn2Cc2ccc(F)cc2)c1=O)Nc1ccc2c(c1)OCO2	-2%	/	/	/
CC(=O)Nc1ccc(CNc2nc(NC(C)C)nc3cc(-c4ccccc4)sc23)cc1	45µM*	/	/	/
COc1ccc(CN[C@@H]2C=C[C@@H](c3c(C)nn(-c4ccc(OC)cc4)c3C)C2)cc1	39%[176 µM]	/	/	/
Cc1cccc(-c2noc([C@@H]3Cc4nc[nH]c4CN3C(=O)NC3CCCCC3)n2)c1	13µM*	/	/	/
CCCCC1CCC(C(=O)Nc2c(C(C)C)cccc2C(C)C)CC1 (stereo unspecified)	25%	/	/	/
CN1Cc2ncnc(NCCc3ccc(F)cc3)c2CN(c2ccc(Cl)cc2)C1=O	71µM*	/	/	/
COC(=O)c1ccc(-c2ccc(C(c3c(C)[nH][nH]c3=O)c3c(C)[nH][nH]c3=O)o2)cc1	35µM*	21%	5%	-4%
Cc1ccc(S(=O)(=O)/N=C(/NC(=S)Nc2ccccc2)c2ccccc2)cc1	?	0%	-1%	-4%
SMILES	ALOX12 inh	Eya2 inh	USP2a inh	TSG101-PTAP inh
N#Cc1c(-c2ccccc2)nc(SCc2cccc(Cl)c2)[nH]c1=O	40µM*	10%	-14%	-2%
COCCCN1C(=O)N(Cc2nncn2C(C)C)C(=O)C12CCNCC2	18µM*	/	/	/
Cn1nnnc1Sc1ccc(S(=O)(=O)N2CCCCC2)cn1	-20%	/	/	/
CN(C)CCN1CCN(C2CN(Cc3cn(Cc4cccc(Cl)c4)nn3)S(=O)(=O)C2)CC1 (stereo unspecified)	7.9µM*	/	/	/
O=c1oc2c(-c3ccc([N+](=O)[O-])cc3)cc(O)cc2s1	40µM*	-6%	3%	-1%
N#Cc1ccc(-c2nc(C3CC(=O)N(c4ccc(Cl)cc4)C3)no2)cc1 (stereo unspecified)	13µM*	/	/	/
COc1cccc(CN2CCC3(CC2)c2[nH]c4ccccc4c2CCN3C)c1	-8%	/	/	/
Cc1cc2c(c(=O)n1CCN(C)C)C(c1ccncc1)C(C#N)=C(N)O2 (stereo unspecified)	-8%	1%	0%	0%
COc1ccc(-c2cc(-c3n[nH]c(=S)n3-c3cccc4ccccc34)[nH]n2)cc1	?	2%	2%	-1%
O=C(Nc1ccc2c(N3CCCCC3)ncnc2c1)c1ccc(F)cc1F	64%	/	/	/
COc1ccc2c(c1)[N+](C)(C)C(C)(C)C=C2C	32µM*	6%	1%	-2%
COc1ccc(OCCSC2=NCC(C)(C)CN2)cc1	35µM*	/	/	/
Cc1cc(C)cc(NC(=O)CCn2c(=O)n(C)c3ccccc32)c1	36%	/	/	/
CC(=O)NC1(C)CCN(Cc2ccc(-c3cccc(F)c3)cc2)C1 (stereo unspecified)	50µM*	/	/	/
COc1ccc(/C=N/NC(=O)c2nn(-c3ccccc3)c(=O)c3c(N)scc23)cc1	?	?	?	-5%
O=C(Nc1nc(-c2ccco2)c(-c2ccco2)s1)C1CCC1	11µM*	-2%	0%	4%
O=C1N=c2ccccc2=C1c1sc(=S)n(NC(=O)c2cccc(O)c2)c1O	-30%	-7%	-2%	-1%
CCNc1nc(-c2ccc(NC(C)=O)cc2)cs1	28µM*	/	/	/
Cc1cccc(C)c1-n1cccc1/C=C1\SC(=S)N(c2cccc(C(=O)O)c2)C1=O	45µM*	-13%	?	2%
COC(=O)c1ccc(COC(=O)c2cc(-c3ccco3)nc3ccccc23)cc1	7.1µM*	/	/	/
CCCCNC(=S)NC(=O)c1ccccc1Br	0%	0%	2%	-1%
CC(=O)C1=C(O)C(=O)N(c2cc(C(C)(C)C)on2)C1c1ccc(Br)cc1 (stereo unspecified)	45µM*	14%	3%	-12%
O=C(c1cc2ccccc2o1)N1CCN(Cc2nc3ccccc3s2)CC1	18µM*	/	/	/
COC(=O)[C@@H]1Cc2c([nH]c3ccccc23)[C@H]2C[C@@H](NCCO)C[C@@H](c3ccccc3)N21	12%[176 µM]	/	/	/
Cc1oc(-c2ccc(Cl)cc2)cc1-c1nn2c(-c3ccco3)nnc2s1	/	14%	-2%	/
SMILES	ALOX12 inh	Eya2 inh	USP2a inh	TSG101-PTAP inh
O=C(CCc1nc(-c2cccs2)no1)Nc1ccccc1N1CCOCC1	-7%	/	/	/
Cc1nnc(N2C(=O)C(O)=C(C(=O)c3ccco3)C2c2cccc([N+](=O)[O-])c2)s1 (stereo unspecified)	?	-3%	-1%	/
CSC(=S)N/N=C(\C)c1ccc(Br)cc1	45µM*	-6%	-13%	0%
COc1cccc(C(O)c2nc(C(=O)Nc3ccc4c(c3)CC(=O)N4)c(C)o2)c1 (stereo unspecified)	47%[176 µM]	/	/	/
C#CCOCCOCCOCCNc1nc(N2CCN(C(=O)CCCCCCCCCCNC(=O)[C@H](CO)n3cc(CCCCCN)nn3)CC2)nc(N2CCN(C(=O)CCCCCCCCCCNC(=O)[C@H](CCCN=C(N)N)n3cc(C[C@@H](C)CC)nn3)CC2)n1	/	-31%	?	/
N#C/C(=C/C1=Cc2cc(Cl)ccc2OC1)c1nc2ccccc2[nH]1	16µM*	/	/	/
CCc1cc(C(c2ccc(OC)c(OC)c2)N2CCN(CC)CC2)c(NC(=O)c2ccco2)s1 (stereo unspecified)	16µM*	/	/	/
